A selection: hits, their analogues and other compounds. The true share with any hit is near 9%.
LMNA splice mod – changes lamin A minigene splicing in HeLa cells. actives 0.01% (n = 200,000). HeLa LMNA splicing GFP/RFP minigene ratio, 48 h. AID 1487. Potency, µM (highest dose often 46.1 µM), hits mostly inhibitors; active = well fitted inhibition curve with a large enough effect in the signal ratio, with a control signal flat, not every such curve was filed as active; inconclusive = small, poorly fitted or top-dose-only effect, or effect the other way, or a change in a side signal; the % refers to the signal ratio
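S3 HeLa stable clones carrying a lamin A-EGFP splicing minigene plus DsRed2 were seeded at 600 cells/well in Opti-MEM with 2% FBS, pin-dosed and incubated 48 h at 37°C. Acumen cytometry (488 nm) gave the GFP/RFP total-intensity ratio.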
HTT ATP protect – cytoprotection in Huntington HTT-Q103 PC12 cell model | PC12 HTT-Q103 induced, cytoprotection, ATP luminescence, 40 h | Potency, µM (top dose mostly 56.4 µM), actives largely listed as activators | actives 0.14% (n = 230,000) | AID 1471; note: nearly all actives have a fitted effect of over 45% in size
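Huntington model: PC12 line, ecdysone-inducible HTTQ103 exon1–GFP, tebufenozide 100 nM. Test articles in a dose series. Endpoint luminescence from cellular ATP.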
ALDH1A1 block – blocks purified human ALDH1A1 activity; Potency, µM (titrated, usually from 75.3 µM), most hits filed as inhibitors; AID 1030; actives 7.3% (n = 220,000); P00352; Purified ALDH1A1, NADH fluorescence, propionaldehyde substrate; active = well fitted inhibition curve with a large enough effect, not every such curve was filed as active; inconclusive = small, poorly fitted or top-dose-only effect, or another doubt; inactive = no such curve, though single readings can be large or run the other way
Target sequence (P00352 whole entry, looked up): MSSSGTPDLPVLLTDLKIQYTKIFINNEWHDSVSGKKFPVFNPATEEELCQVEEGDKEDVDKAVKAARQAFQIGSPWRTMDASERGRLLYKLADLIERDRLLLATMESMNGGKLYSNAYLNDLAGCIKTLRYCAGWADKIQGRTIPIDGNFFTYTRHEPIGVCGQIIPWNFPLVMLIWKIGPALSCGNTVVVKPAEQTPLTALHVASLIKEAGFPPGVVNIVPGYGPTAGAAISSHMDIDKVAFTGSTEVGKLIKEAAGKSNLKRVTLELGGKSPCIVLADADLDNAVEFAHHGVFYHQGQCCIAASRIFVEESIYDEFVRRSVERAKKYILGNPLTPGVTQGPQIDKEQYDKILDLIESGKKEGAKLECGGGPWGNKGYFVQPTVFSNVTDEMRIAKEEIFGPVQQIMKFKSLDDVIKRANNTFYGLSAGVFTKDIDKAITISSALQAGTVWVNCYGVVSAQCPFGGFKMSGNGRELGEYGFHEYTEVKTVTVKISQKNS
Luc counter – counter-screen: inhibitors of Kinase-Glo firefly luciferase; Q27757; Kinase-Glo luciferase, ATP luminescence, 8 min; Potency, µM (highest dose often 38.3 µM), hits mostly inhibitors; actives 0.28% (n = 200,000); note: nearly all actives have a fitted effect of over 60% in size
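Light output from Kinase-Glo luciferase with luciferin and 10 uM ATP in 50 mM imidazole pH 7.2, KCl, MgCl2, Tween 20, BSA; compound pin-delivered, 8-min ambient incubation, then luminescence read.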
HTT aggregate – reduces HttQ103-GFP aggregates in PC12 cells. actives 1.1% (n = 220,000). Potency, µM (doses to about 46.1 µM), most hits filed as inhibitors. PC12 HttQ103-GFP aggregates, Acumen cytometry, 40 h; note: nearly all actives have a fitted effect of over 60% in size
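PC12 cells with ecdysone-inducible HTT exon1 Q103-GFP, induced by 100 nM tebufenozide, given compounds in a concentration series. GFP aggregates (1–25 um, 6 SD above background) counted in lysates by laser-scanning cytometry, 488 nm excitation.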
HPGD inh – inhibitors of human 15-hydroxyprostaglandin dehydrogenase (HPGD) | AID 894 | actives 4.3% (n = 150,000) | P15428 | purified HPGD, NADH fluorescence kinetic, PGE2 substrate | Potency, µM, usual class: inhibitors; active = well fitted inhibition curve with a large enough effect, not every such curve was filed as active; inconclusive = small, poorly fitted or top-dose-only effect, or another doubt; inactive = no such curve, though single readings can be large or run the other way
Target sequence (P15428 whole entry, looked up): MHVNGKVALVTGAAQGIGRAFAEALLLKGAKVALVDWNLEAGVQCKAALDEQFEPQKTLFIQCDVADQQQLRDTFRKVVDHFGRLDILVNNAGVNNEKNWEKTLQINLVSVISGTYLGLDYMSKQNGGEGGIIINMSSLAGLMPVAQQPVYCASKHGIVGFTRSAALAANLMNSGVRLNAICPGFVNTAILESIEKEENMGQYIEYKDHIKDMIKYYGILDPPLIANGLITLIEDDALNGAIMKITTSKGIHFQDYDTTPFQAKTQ
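NADH formation kinetics: reaction with 30 uM PGE2 and 1 mM NAD+ (final), 20 nM enzyme, Tris-HCl pH 8 with Tween 20, after 15 min compound preincubation at room temperature. Fluorescence change, last versus first of five reads.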
Numbers stand for hits; – = inactive; ? = inconclusive; · = no result given; [ ] = dose if it differs, or a comment. Unless noted, calls come from the whole dose curve; as a rule, active = well fitted curve in the direction sought with a large enough effect; inconclusive = small, poorly fitted or top-dose-only effect, or another doubt; inactive = no such curve, though single readings can be large; an effect the other way counts as inactive or inconclusive.

SMILES | LMNA splice mod | HTT ATP protect | ALDH1A1 block | Luc counter | HTT aggregate | HPGD inh
COc1ccc(-c2ccnc(SCC(=O)c3ccc(Br)cc3)n2)cc1 | – | –[10 µM] | ? | – | – | ?
CCOc1ccccc1NC(=O)c1ccc([N+](=O)[O-])cc1 | · | –[10 µM] | – | – | –[9.22 µM] | ·
O=C(O)c1ccccc1NS(=O)(=O)c1cccc2cccnc12 | – | – | – | – | – | –
CC(C)(C)NC(=O)C(c1ccccc1)N(Cc1ccco1)C(=O)c1csnn1 (configuration not stated) | – | – | – | – | – | –
Cn1cc(C(=O)N/N=C/c2cccc(O)c2)ccc1=O | · | – | – | – | – | ·
CCN(CC)CCCNC(=O)c1nn(-c2ccccc2OC)c(=O)c2ccccc12 | – | – | – | – | – | –
CCOC(=O)CCSc1nc(C)c2ccccc2n1 | – | –[0.074 µM] | – | – | – | –
COc1ccc(C(=O)c2ccc(OC)cc2O)c(O)c1 | – | – | – | · | – | ·
O=C(CCCOc1ccc(Cl)cc1Cl)Nc1ccccc1C(=O)O | · | –[10 µM] | · | · | –[9.22 µM] | ·
Cc1cc(C)cc(NC(=S)Nc2cccc3cnccc23)c1 | · | –[10 µM] | 11µM | – | – | ·
CC(C)CN1CC[C@@]2(CCCN(C(=O)c3ccco3)C2)C1 | · | – | 0.45µM | – | · | –
CCOC(=O)[C@]1(C(NC(=O)OC)c2ccccc2)CCCC1=O (some centres not stated) | · | –[10 µM] | –[13.5 µM] | · | · | ·
Cc1ccc(CCNC(=O)CN(C)S(=O)(=O)c2cnc[nH]2)cc1 | – | –[10 µM] | – | – | – | –
Cc1c(/C=N/NC(=O)COc2ccccc2[N+](=O)[O-])c2ccccc2n1C | – | –[10 µM] | – | – | – | –
COc1ccc(N(C(=O)c2ccco2)C(C(=O)NC2CCCC2)c2ccc(N(C)C)cc2)cc1 (configuration not stated) | – | –[10 µM] | 2.5µM | – | –[9.22 µM] | –
O=C(NC1CC1)c1ccc(F)cc1Cl | – | – | – | – | – | 20µM
CCC(=O)n1nc(-c2ccccc2)nc1SCC(=O)Nc1ccc(C)cc1 | – | – | – | – | – | 7.94µM
CC12CCC(CC1=O)C2(C)C (configuration not stated) | · | – | 7.1µM | · | · | –
O=C(c1ccco1)N1CCN(C(=O)c2[nH]ncc2[N+](=O)[O-])CC1 | – | · | – | – | – | –
CC(=O)c1cccc(NS(=O)(=O)c2ccc(N/C=C\C(=O)c3ccc(F)cc3)cc2)c1 | – | – | – | – | 10µM | –
COc1ccccc1NC(=O)CC1C(=O)Nc2c1c(=O)n(C)c(=O)n2C (configuration not stated) | – | – | – | – | ? | –
COc1ccccc1CCn1c(=O)cnc2cncnc21 | ? | – | 1.4µM | · | · | ·
Cc1ccc([N+](=O)[O-])cc1S(=O)(=O)Nc1ccc(C(=O)N(C)C)cc1 | – | – | – | – | – | ·
S=C(Nc1ccccc1)Nc1ccccc1C#Cc1ccccc1 | · | – | 18µM | – | · | ?
Cc1cc2cc(C(c3nnnn3CC3CCCO3)N3CCCc4ccccc43)c(=O)[nH]c2cc1C (configuration not stated) | – | –[10 µM] | 2.5µM | – | – | ?
SMILES | LMNA splice mod | HTT ATP protect | ALDH1A1 block | Luc counter | HTT aggregate | HPGD inh
Cc1c(NC(=O)c2ccc(Cl)nc2)cccc1-c1nc2cccnc2s1 | · | –[10 µM] | · | · | –[9.22 µM] | ·
Cc1ccccc1NC(=O)COc1ccc2c(c1)OC(C)(C)CC2=O | · | –[10 µM] | 14.1µM | · | –[9.22 µM] | ·
COc1ccc(N/C=C2/Sc3ccccc3NC2=O)cc1 | · | · | 4µM | – | ? | ·
CCCCC(=O)Nc1ccc(C(=O)N2CCN(C)CC2)cc1 | – | –[10 µM] | ? | – | – | 14µM
COc1cccc(CNC(=O)C2CCN(S(=O)(=O)N3CCCCC3)CC2)c1 | – | – | 10µM | – | – | –
Cn1c(SCC(=O)NNC(=S)Nc2ccccc2)nnc1-c1ccccc1 | · | –[10 µM] | · | · | –[9.22 µM] | ·
CCOc1ccc(NC(=S)N(Cc2ccc(N(C)C)cc2)Cc2ccco2)cc1 | – | – | 8.91µM | – | – | –
CN(C)C(=O)c1ccc(-c2nccc(NCc3cccnc3)n2)cc1 | – | – | – | – | · | 14µM
O=C(c1csc2c1CCCCC2)N1CCN(c2ncccn2)CC1 | – | – | 20µM | – | – | –
CCN1C(=O)[C@H]2[C@H]3[C@H](O)[C@H](O)C/C(=N/NC(=O)OCc4ccc(OC)cc4)[C@@H]3CC[C@@H]2C1=O | · | –[10 µM] | –[13.5 µM] | · | · | ·
Cc1ccc(NC(=O)CC2SC(=O)N(c3ccccc3)C2=O)cc1 (configuration not stated) | – | –[10 µM] | 10µM | – | – | –
CC(NC(=O)/C(=C\c1cccc([N+](=O)[O-])c1)NC(=O)c1ccco1)C(=O)O (configuration not stated) | –[0.0737 µM] | – | 6.3µM | – | – | 28µM
Cc1ccc2c(c1)C(C)(C)[C@]1(C)NC(=O)CCN21 | – | – | 40µM | – | ? | –
Cc1ccc(CN2CCCn3nc(C(=O)NCCN(C)C)cc3C2=O)cc1 | – | · | · | · | · | ·
O=C(CN(Cc1ccc(F)cc1)C(=O)c1ccco1)NCc1ccc(F)cc1 | – | –[10 µM] | ? | – | – | –
O=C(CCS(=O)(=O)c1cccc2nonc12)N1CC(=O)N(CCc2ccccc2)C(=O)C1 | – | – | 28µM | – | – | –
CCOc1ccc2nc(NS(C)(=O)=O)sc2c1 | – | – | ? | – | – | 28µM
Cc1ccc(C(=O)c2cncc(Br)c2)cc1 | – | – | – | – | 14µM | –
CCn1cc(C(=O)N2CCc3ccccc3C2)c(=O)c2cc(S(=O)(=O)N3CCCCC3)ccc21 | – | · | ? | – | – | –
CCCc1c(C(=O)Nc2ccc(OC)cc2)cnn1-c1ccccc1 | · | –[10 µM] | ? | · | –[9.22 µM] | ·
COn1c(C)c(C(C)=O)c2c3nonc3ccc21 | – | – | ? | – | 35.5µM | –
Cn1c2c(c(=O)n(C)c1=O)C(CC(=O)Nc1ccccc1F)C(=O)N2 (configuration not stated) | · | –[10 µM] | · | · | –[9.22 µM] | ·
O=C1NC(c2cn(-c3ccccc3)nc2-c2cccs2)C(C(=O)c2cccnc2)C(O)(C(F)(F)F)N1 (configuration not stated) | – | –[10 µM] | ? | – | –[9.22 µM] | –
Cc1cccc(CNc2nc(-c3ccoc3)nc3ccccc23)c1 | ? | – | – | – | · | –
Cc1ccc(CCNC(=O)C2CCCN(C(=O)c3cc4sccc4n3C)C2)cc1 (configuration not stated) | ? | – | 8.9µM | – | – | –
O=C(c1ccccc1)c1cc(F)c(N2CCOCC2)cc1Cl | – | – | – | – | – | 20µM
CC(C)Cc1nc2oc3c(N4CCN(CCO)CC4)ncnc3c2c2c1CCCC2 | – | –[10 µM] | 7.9µM | – | – | –
CCN1C(=O)S/C(=C/c2ccc(Sc3nc4ccccc4[nH]3)o2)C1=O | ? | –[10 µM] | – | – | – | 13µM
